# Measured values: PubChem BioAssay (EPA / NIEHS)
# Values joined by “and” are separate entries in the source; they are usually repeats but may differ in a detail not shown here. Equal entries are not always repeated. Results filed as inconclusive are left out. Some structures have more than one record in an assay (separate samples or runs), and their calls can disagree. Active and inactive are the calls of the source. The calls were made as follows: active = hit-call score of the fitted dose curve at least 0.9, where 1 is the maximum; inconclusive = response in the unintended direction; inactive = score below 0.9.
# Columns and labels:
# [1] = ATG_XTT_Cytotoxicity: Cytotoxicity Assessment in the Attagene TRANS-FACTORIAL HepG2 Assay (AID 2283584)
# How it was run: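 HepG2 human liver cells, transiently transfected with multiple GAL4-UAS reporter units, were dosed and read at 24 h by XTT as cell number. Loss of signal was fitted relative to DMSO negative control baseline.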
# [2] = TOX21_p53_BLA_p2_viability: Viability Assessment in the Tox21 HCT-116 p53 Agonism Beta-lactamase Assay, Phase 2 (AID 2283591);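 also: compound exposure lasted 16 h at 37 °C; actives lower the ATP signal meaning cytotoxicity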
# How it was run: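 HCT-116 p53-bla cells (4000/well) rested 5 h at 37C, then received compounds in DMSO (217-fold dilution) for 16 h at 37C, 5% CO2. After the CCF4 read, CellTiter-Glo was added; ATP luminescence was read after 30 min at room temperature.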
# [3] = molecular target: Cellular tumor antigen p53 (Homo sapiens) (UniProt P04637); assay: TOX21_p53_BLA_p2_ratio: Tox21 HCT-116 p53 Agonism Beta-lactamase Assay, Ratio, Phase 2 (AID 2283592)
# How it was run: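 HCT116 cells carrying a p53-responsive beta-lactamase reporter were plated, incubated 5 h at 37C, then dosed with compounds in DMSO (217-fold dilution) for 16 h. CCF4-AM substrate was added for 2 h at room temperature; the 460/530 nm emission ratio gave gain-of-signal activity relative to DMSO.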
# [4] = TOX21_p53_BLA_p3_viability: Viability Assessment in the Tox21 HCT-116 p53 Agonism Beta-lactamase Assay, Phase 3 (AID 2283593);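 also: cells exposed to compound for 16 h before reading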
# How it was run: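 HCT-116 cells (4000/well) rested 5 h at 37C, then got DMSO compounds by pin tool (217-fold dilution) for 16 h at 37C, 5% CO2. After the bla read, CellTiter-Glo was added and luminescence read at 30 min, room temperature.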
# [5] = molecular target: Cellular tumor antigen p53 (Homo sapiens) (UniProt P04637); assay: TOX21_p53_BLA_p3_ratio: Tox21 HCT-116 p53 Agonism Beta-lactamase Assay, Ratio, Phase 3 (AID 2283596)
# How it was run: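 HCT116 p53-bla cells (4000/well) given compound in DMSO (217-fold dilution) after 5 h, incubated 16 h at 37C. CCF4-AM substrate 2 h at room temperature; 460/530 nm emission ratio, gain fitted against DMSO.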
# [6] = TOX21_p53_BLA_p4_viability: Viability Assessment in the Tox21 HCT-116 p53 Agonism Beta-lactamase Assay, Phase 4 (AID 2283597);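 also: hits lower the luminescence signal meaning cytotoxicity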
# How it was run: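 HCT116 p53-bla cells (4000/well) rested 5 h at 37C, then received compounds in DMSO (217-fold dilution) for 16 h at 37C, 5% CO2. CellTiter-Glo was added after the CCF4-AM read, and luminescence was read after 30 min at room temperature.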
# [7] = molecular target: Cellular tumor antigen p53 (Homo sapiens) (UniProt P04637); assay: TOX21_p53_BLA_p5_ratio: Tox21 HCT-116 p53 Agonism Beta-lactamase Assay, Ratio, Phase 5 (AID 2283599)
# How it was run: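 HCT-116 cells carrying a p53-inducible beta-lactamase reporter were seeded at 4000 cells/well and dosed after 5 h with compound in DMSO (217-fold dilution). After 16 h at 37C, CCF4-AM substrate was added for 2 h, and the 460/530 nm emission ratio was scored as gain-of-signal versus DMSO.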
# [8] = TOX21_p53_BLA_p5_viability: Viability Assessment in the Tox21 HCT-116 p53 Agonism Beta-lactamase Assay, Phase 5 (AID 2283600)
# How it was run: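 Cells were plated at 4000/well, rested 5 h at 37C, then given compounds in DMSO (217-fold dilution) for 16 h at 37C, 5% CO2. Following the CCF4-AM beta-lactamase read, CellTiter-Glo was added and luminescence was read after 30 min at room temperature.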
# Chain of Cellular tumor antigen p53 (Homo sapiens) (P04637 whole entry, looked up): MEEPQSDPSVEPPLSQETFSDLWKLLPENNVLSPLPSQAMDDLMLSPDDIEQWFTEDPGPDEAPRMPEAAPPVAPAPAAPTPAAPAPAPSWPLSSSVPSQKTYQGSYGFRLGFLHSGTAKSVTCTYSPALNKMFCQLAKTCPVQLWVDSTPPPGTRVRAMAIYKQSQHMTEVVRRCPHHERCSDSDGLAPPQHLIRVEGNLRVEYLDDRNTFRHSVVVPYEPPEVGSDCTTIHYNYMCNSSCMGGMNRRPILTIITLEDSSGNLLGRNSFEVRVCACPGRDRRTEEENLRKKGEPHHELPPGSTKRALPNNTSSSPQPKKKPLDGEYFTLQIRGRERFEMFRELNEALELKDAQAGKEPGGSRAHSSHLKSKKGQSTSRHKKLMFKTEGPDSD
structure (smiles),measurement,setting,value
CCCC(C)CCC(C)=O (stereo not drawn),outcome,[1],inactive
COc1ccc(NC(C)=O)cc1N,outcome,[1],inactive
CC(=O)CC(N)=O,outcome,[1],inactive
CCOC(=O)[C@H](C)O,outcome,[1],inactive
CC(C)=CC1CC(C)CCO1 (stereo not drawn),outcome,[1],inactive
CC1(C)[C@H]2CC[C@]1(C)C(=O)C2,outcome,[1],inactive
O=S(=O)(O)c1cc(S(=O)(=O)O)c2ccc3c(S(=O)(=O)O)cc(S(=O)(=O)O)c4ccc1c2c43,outcome,[1],inactive
CC(=O)OCc1ccco1,outcome,[1],inactive
O=c1cc(-c2ccccc2)oc2ccccc12,outcome,[1],inactive
COc1cc(NC(=O)CC(C)=O)c(OC)cc1Cl,outcome,[1],inactive
same,AC50,[2],18.8 µM (active)
same,outcome,[2],inactive
same,outcome,[3],inactive
same,outcome,[4],inactive
same,outcome,[5],inactive
same,AC50,[6],31 µM (active)
same,outcome,[6],inactive
same,outcome,[7],inactive
same,outcome,[8],inactive
CC(C)c1ccc2cc(C(C)C)ccc2c1,outcome,[1],inactive
Nc1ncn([C@@H]2O[C@H](CO)[C@@H](O)[C@H]2O)c(=O)n1,outcome,[1],inactive
same,outcome,[2],inactive
same,AC50,[3],1.06 µM (active)
same,outcome,[3],inactive
same,outcome,[4],inactive
same,AC50,[5],13.4 µM (active)
same,outcome,[5],inactive
same,AC50,[6],1.15 µM (active) and 514 nM (active)
same,AC50,[7],3.88 µM (active) and 6.69 µM (active)
same,outcome,[8],inactive
Nc1ccc(N)c(Cl)c1,outcome,[1],inactive
same,outcome,[2],inactive
same,AC50,[3],68.3 µM (active)
same,outcome,[3],inactive
same,outcome,[4],inactive
same,AC50,[5],76.2 µM (active)
same,outcome,[6],inactive
same,AC50,[7],75.2 µM (active)
same,outcome,[7],inactive
same,outcome,[8],inactive
CCOc1nc(F)cc2nc(S(=O)(=O)Nc3c(Cl)cccc3C(=O)OC)nn12,outcome,[1],inactive
COCCCOCCCOC,outcome,[1],inactive
CC1(C)O[C@@H]2C[C@H]3[C@@H]4C[C@H](F)C5=CC(=O)C=C[C@]5(C)[C@@]4(F)[C@@H](O)C[C@]3(C)[C@]2(C(=O)CO)O1,outcome,[1],inactive
